Measurements taken from PubChem BioAssay AID1645882 (National Center for Advancing Translational Sciences (NCATS), 2021).
Several values for one entry are separate records, joined by “and”; a condition that tells them apart may be missing. Equal entries are not always repeated. The whole screen tested about 16,000 compounds, of which about 120 (0.75%) were called active. Another 4% or so got no clear call; they are omitted. This is one part of a sample in which actives are shown more often than they occur. Calls come from the whole dose curve; as a rule, active = well fitted inhibition curve with a large enough effect; inconclusive = small, poorly fitted or top-dose-only effect; inactive = no such curve, though single readings can be large or run the other way. The source holds several records for some structures; these can differ, active in one and inactive in another.

What follows are compounds tested against Rap guanine nucleotide exchange factor 3 (Homo sapiens) (UniProt O95398) (assay: Validation qHTS for antagonist of cAMP-regulated guanine nucleotide exchange factor 3 (EPAC1)). Conditions: EPAC1 Rap1B-BODIPY-GDP exchange, fluorescence; series mostly up to 150 µM; activity change, negative = inhibition: at the top concentration.
Sequence of Rap guanine nucleotide exchange factor 3 (Homo sapiens) (O95398 whole entry, looked up): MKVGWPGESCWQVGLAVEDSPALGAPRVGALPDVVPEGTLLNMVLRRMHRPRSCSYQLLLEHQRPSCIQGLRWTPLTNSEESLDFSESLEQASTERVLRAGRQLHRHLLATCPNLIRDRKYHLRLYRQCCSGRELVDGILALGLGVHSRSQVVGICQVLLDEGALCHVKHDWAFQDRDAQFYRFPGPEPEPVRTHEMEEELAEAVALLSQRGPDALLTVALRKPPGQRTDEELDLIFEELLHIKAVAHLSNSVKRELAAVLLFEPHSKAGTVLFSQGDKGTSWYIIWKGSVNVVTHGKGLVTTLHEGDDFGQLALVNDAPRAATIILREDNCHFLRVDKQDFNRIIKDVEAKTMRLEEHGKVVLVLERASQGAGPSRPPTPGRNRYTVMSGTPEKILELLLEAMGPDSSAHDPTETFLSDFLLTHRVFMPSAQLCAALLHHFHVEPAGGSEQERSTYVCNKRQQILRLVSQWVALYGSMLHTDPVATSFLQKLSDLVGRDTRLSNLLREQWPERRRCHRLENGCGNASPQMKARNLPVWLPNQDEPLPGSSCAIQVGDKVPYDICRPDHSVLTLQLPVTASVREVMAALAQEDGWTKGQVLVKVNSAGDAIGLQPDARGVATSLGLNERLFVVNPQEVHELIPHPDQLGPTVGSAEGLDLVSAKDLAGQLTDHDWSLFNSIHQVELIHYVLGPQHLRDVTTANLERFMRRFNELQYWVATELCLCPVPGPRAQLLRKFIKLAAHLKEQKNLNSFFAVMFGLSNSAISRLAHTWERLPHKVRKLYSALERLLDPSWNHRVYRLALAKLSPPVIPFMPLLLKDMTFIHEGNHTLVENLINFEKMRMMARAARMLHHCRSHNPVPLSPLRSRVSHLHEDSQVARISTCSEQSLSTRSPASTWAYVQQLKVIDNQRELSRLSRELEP
Source text: Assay Provider (PI): Xiaodong Cheng Ph.D.
The University of Texas Medical Branch, […], TX
In multi-cellular eukaryotic organisms, the effects of cAMP are transduced by two ubiquitously-expressed intracellular cAMP receptors, the classic protein kinase A/cAMP-dependent protein kinase (PKA/cAPK) and the more recently discovered exchange protein directly activated by cAMP/cAMP-regulated guanine nucleotide exchange factor (EPAC/cAMP-GEF). Both PKA and EPAC are ubiquitously expressed in all tissues, and an increase in intracellular cAMP levels will lead to the activation of both PKA and EPAC. Therefore, careful dissections of the individual role and relative contribution of EPAC and PKA within the overall cAMP signaling in various model systems are critical for further elucidating the mechanism of cAMP signaling. To date no EPAC-specific antagonists and agonist, as well as isoform-specific agonists have been reported, and developing EPAC-specific pharmacological probes to determine the physiological functions that EPAC play in the overall cAMP-mediated signaling remains a major challenge within the research field. Furthermore, identified regulators of EPAC may lead to new mechanism-based therapeutic strategies specifically targeting the EPAC / cAMP-signaling components as EPAC has been implicated to play important roles in major human pathological conditions such as diabetes, heart disease, and cancer.
This qHTS will be used to screen the Molecular Libraries Small Molecule Repository (MLSMR) as a concentration-titration series using the NCGC unique quantitative screening (qHTS) platform to find activators for EPAC1. In addition, this assay will also be used as a counterscreen for the EPAC2 qHTS. This fluorescent based assay is developed and validated for EPAC1 that measures exchange using EPAC effector Rap1 complex with BODIPY-GDP, a GDP analog with a tethered fluorophores. Activators are identified by monitoring the change in fluorescence signal as the exchanged free BODIPY-GDP has a reduced fluorescence compared to Rap1-bound BODIPY-GDP. Increase in signal (activation) is the desired outcome for the EPAC1 agonist while no activity in this assay is desired for the EPAC2 agonist counterscreen.
[1] de Rooij, J., Zwartkruis, F. J., Verheijen, M. H., Cool, R. H., Nijman, S. M., Wittinghofer, A., and Bos, J.L. (1998) Nature 396, 474-477.
Briefly, three uL of reagents (100 nM EPAC1, 250 nM RAP1B-BODIPY-GDP, 50 uM GDP) were dispensed into a 1536-well Greiner black solid-bottom medium binding assay plate. Controls and test compounds (23 nL) were transferred to the plate via a Kalypsys pin tool equipped with a 1536-pin array. The plates were centrifuged at 1,000 rpm for 15 seconds followed by 5 minute incubation at room temperature. The assay plates were read at 5 minute intervals for 30 minutes in the ViewLux plate reader using 480nm excitation and 540nm emission filters. The results were normalized to the […] positive control ATA and DMSO.
Note: nearly all actives have a fitted effect of over 75% in size.
Potency is the fitted concentration of half-maximal effect.

Question: Which “activity change, negative = inhibition” value does the source give for `Cc1cc2c(cc1C)N[C@]1(C[C@H]3CCCC(=O)N4CC[C@@H](C1)[C@@H]34)C(=NCc1ccccc1)N2` here?
Answer: The value was 9.18% (inactive).

Question: With `O=C(O)C1=CC(=C(c2ccc(O)c(C(=O)O)c2)c2ccc(O)c(C(=O)O)c2)C=CC1=O` as the compound, how does the Potency read?
Answer: The Potency was 56.2 µM (active) and 1.58 µM (active).

Question: How did the Potency turn out when `CCc1oc2ccccc2c1C(=O)c1cc(I)c(O)c(I)c1` was run?
Answer: The Potency was 56.2 µM (active).

Question: Which Potency does the source give for `CC(=O)CC(c1ccccc1)c1c(O)c2ccccc2oc1=O` (configuration not stated) here?
Answer: Its Potency is “inactive”.

Question: With `CCOc1nc2cccc(C(=O)OC(C)OC(=O)OC3CCCCC3)c2n1Cc1ccc(-c2ccccc2-c2nn[nH]n2)cc1` (configuration not stated) as the compound, how does the Potency read?
Answer: The Potency was 89.1 µM (active).

Question: Which “activity change, negative = inhibition” value does the source give for `CCC1CN(CC(=O)NC(C)c2c(C)nn(C)c2C)Cc2cc(OC)ccc2O1` (configuration not stated) here?
Answer: The value was 5.2% (inactive).

Question: How did the Potency turn out when `Cn1cccc1C(=O)N1CCC[C@@]2(CCN(c3cccc(-c4ccccc4)c3)C2)C1` was run?
Answer: The Potency was “inactive”.

Question: With `Cc1ccc(C2(O)CCN(CCCC(=O)c3ccc(F)cc3)CC2)cc1` as the compound, how does the “activity change, negative = inhibition” value read?
Answer: Its value is 26.2% (inactive).

Question: For `Nc1ncnc2c1nc(Br)n2[C@@H]1O[C@H]2COP(=O)(O)O[C@@H]2[C@@H]1O`, which Potency is on record?
Answer: The Potency was 2.82 µM (active).

Question: With `C[C@@H]1NC(=O)OC1c1ccco1` (some centres not stated) as the compound, how does the “activity change, negative = inhibition” value read?
Answer: Its value is 10.5% (inactive).

Question: `CC1(C)S[C@@H]2[C@H](NC(=O)C(N)c3ccccc3)C(=O)N2[C@H]1C(=O)OC1OC(=O)c2ccccc21` (some centres not stated) was tested. Which “activity change, negative = inhibition” value did it give?
Answer: The value was 8.83% [at 75.8 µM] (inactive).

Question: `C[C@@H](NC(=O)/C(C#N)=C/c1ccc(O)c(O)c1)c1ccccc1` was tested. Which “activity change, negative = inhibition” value did it give?
Answer: Its value is 35.9% [at 75.8 µM] (inactive).

Question: How did the “activity change, negative = inhibition” value turn out when `CC(=O)Oc1c(-c2ccccc2)oc2c(CC=C(C)C)c3c(c(OC(C)=O)c2c1=O)C=CC(C)(C)O3` was run?
Answer: The value was 6.65% (inactive).

Question: How did the “activity change, negative = inhibition” value turn out when `N#CC[C@H](Cc1ccccc1)N1CCN(Cc2ccccc2)CCC1=O` was run?
Answer: Its value is 9.25% (inactive).

Question: With `COc1cc2c(cc1OC)CN(C(=O)[C@@H]1C[C@H](NCc3cn(C)c4ccccc34)CN1C1Cc3ccccc3C1)CC2` as the compound, how does the “activity change, negative = inhibition” value read?
Answer: The value was -8.75% (inactive).

Question: Which “activity change, negative = inhibition” value does the source give for `Nc1nc2c(nc(Sc3ccc(Cl)cc3)n2C2OC(CO)C(O)C2O)c(=O)[nH]1` (configuration not stated) here?
Answer: The value was 19.8% (inactive).

Question: For `COCC(=O)Nc1cc(C(=O)N2CCCC(C(N)=O)C2)cc2nc(-c3ccccc3)n(C)c12` (configuration not stated), which “activity change, negative = inhibition” value is on record?
Answer: The value was 7.12% (inactive).

Question: `Cc1cc(=O)oc2c(O)c(O)ccc12` was tested. Which “activity change, negative = inhibition” value did it give?
Answer: Its value is 1.89% (inactive).

Question: `CSc1nc(C(=O)NCc2nc(-c3cccc(NC(=O)c4ccc(C)s4)c3)oc2C)cs1` was tested. Which “activity change, negative = inhibition” value did it give?
Answer: Its value is 5.03% (inactive).

Question: With `NC1=NC2C(N=C(Br)N2[C@@H]2O[C@H]3COP(=O)(O)O[C@@H]3[C@@H]2O)C(=O)N1` (some centres not stated) as the compound, how does the “activity change, negative = inhibition” value read?
Answer: The value was -7.02% [at 201 µM] (inactive).

Question: How did the Potency turn out when `CCCc1c(OCCCOc2ccc(OCC(=O)O)cc2)ccc(CC=O)c1O` was run?
Answer: Its Potency is 100 µM (active).

Question: For `CCCCC(CC)COS(=O)(=O)O` (configuration not stated), which “activity change, negative = inhibition” value is on record?
Answer: The value was -7.64% (inactive).

Question: How did the “activity change, negative = inhibition” value turn out when `CCCCCCCCCCCCN1[C@@H](CC(=O)OC)c2cc(C(F)(F)F)ccc2S1(=O)=O` was run?
Answer: Its value is -0.938% (inactive).

Question: How did the Potency turn out when `O=C1Nc2ccc(I)cc2/C1=C/c1cc(Br)c(O)c(Br)c1` was run?
Answer: Its Potency is 89.1 µM (active) and 79.4 µM (active) and inactive.

Question: With `CCCCC(CC)COC(=O)c1ccccc1O` (configuration not stated) as the compound, how does the “activity change, negative = inhibition” value read?
Answer: The value was 24.3% (inactive).

Question: With `CO[C@H]1C=CO[C@@]2(C)Oc3c(C)c(O)c4c(O)c(c(/C=N/N5CCN(C)CC5)c(O)c4c3C2=O)NC(=O)/C(C)=C\C=C[C@H](C)[C@H](O)[C@@H](C)[C@@H](O)[C@@H](C)[C@H](OC(C)=O)[C@@H]1C` as the compound, how does the Potency read?
Answer: The Potency was 89.1 µM (active).

Question: For `Oc1c(Cl)cc(Cl)cc1Sc1cc(Cl)cc(Cl)c1O`, which Potency is on record?
Answer: The Potency was 79.4 µM (active).

Question: With `NC(C(=O)O)c1cc(O)c(Cl)c(O)c1` (configuration not stated) as the compound, how does the Potency read?
Answer: The Potency was 56.2 µM (active).

Question: Which “activity change, negative = inhibition” value does the source give for `CCN1CCN(C(=O)c2sc3ncnc(NCC4CCCO4)c3c2C)CC1` (configuration not stated) here?
Answer: Its value is 16.7% (inactive).

Question: With `COc1ccccc1CCNc1ncnc2sc(C(=O)N3CCCCC3)c(C)c12` as the compound, how does the “activity change, negative = inhibition” value read?
Answer: Its value is 4.53% (inactive).

Question: Which Potency does the source give for `N#C/C(=C\c1ccc(O)c(O)c1)C(=O)Nc1ccccc1` here?
Answer: Its Potency is 79.4 µM (active) and inactive.

Question: Which “activity change, negative = inhibition” value does the source give for `Cc1ncc2c(c1CNC(=O)c1ccc3c(c1)OCO3)CCN(C(=O)c1scc3c1CCCC3)C2` here?
Answer: Its value is 15.5% (inactive).

Question: For `CCCc1c(OCCCOc2ccc(OCC(=O)O)cc2)ccc(C(C)=O)c1O`, which “activity change, negative = inhibition” value is on record?
Answer: The value was -6.37% [at 75.8 µM] (inactive).

Question: With `Cc1cc(N)c2cc(NC(=O)Nc3ccc4nc(C)cc(N)c4c3)ccc2n1` as the compound, how does the Potency read?
Answer: Its Potency is 28.2 µM (active).

Question: With `N#C/C(=C\c1c[nH]c2ccccc12)C(=O)c1ccc(O)c(O)c1` as the compound, how does the “activity change, negative = inhibition” value read?
Answer: Its value is 23.5% [at 75.8 µM] (inactive).

Question: With `N#C/C(=C\c1ccc(O)c(O)c1)C(=O)NCCc1ccccc1` as the compound, how does the “activity change, negative = inhibition” value read?
Answer: The value was 47.2% [at 75.8 µM] (inactive).

Question: How did the “activity change, negative = inhibition” value turn out when `Cc1c(C(=O)N(C)Cc2cccc3ncccc23)cnn1-c1nccc(-c2ccccc2F)n1` was run?
Answer: Its value is 7.94% (inactive).

Question: `O=C(NCC1CCC2(CCN(Cc3c[nH]c4ccccc34)CC2)O1)C1CCOCC1` (configuration not stated) was tested. Which “activity change, negative = inhibition” value did it give?
Answer: Its value is 2.25% (inactive).

Question: `O=C(O)CCCc1ccccc1` was tested. Which “activity change, negative = inhibition” value did it give?
Answer: The value was 13.7% (inactive).

Question: `O=C(Nc1ccccc1)O[C@@H]1C[C@H]2CCCC(=O)N3CC[C@@H](C1)[C@@H]23` was tested. Which “activity change, negative = inhibition” value did it give?
Answer: Its value is -2.16% (inactive).

Question: `CC(C)CCCC(C)C1CCC2C3CC=C4CC(=O)CC[C@@]4(C)C3CC[C@@]12C` (some centres not stated) was tested. Which “activity change, negative = inhibition” value did it give?
Answer: The value was 15.4% (inactive).

Question: For `Cc1ccc(S(=O)(=O)O)cc1C`, which “activity change, negative = inhibition” value is on record?
Answer: Its value is 11.8% (inactive).
